Results filed as inconclusive are left out. The source made the active and inactive calls. How the source made its calls: active means hit-call score of the fitted dose curve at least 0.9, where 1 is the maximum; inconclusive means response in the unintended direction; inactive means score below 0.9.

AR (gene 367), sequence (P10275 whole entry, looked up): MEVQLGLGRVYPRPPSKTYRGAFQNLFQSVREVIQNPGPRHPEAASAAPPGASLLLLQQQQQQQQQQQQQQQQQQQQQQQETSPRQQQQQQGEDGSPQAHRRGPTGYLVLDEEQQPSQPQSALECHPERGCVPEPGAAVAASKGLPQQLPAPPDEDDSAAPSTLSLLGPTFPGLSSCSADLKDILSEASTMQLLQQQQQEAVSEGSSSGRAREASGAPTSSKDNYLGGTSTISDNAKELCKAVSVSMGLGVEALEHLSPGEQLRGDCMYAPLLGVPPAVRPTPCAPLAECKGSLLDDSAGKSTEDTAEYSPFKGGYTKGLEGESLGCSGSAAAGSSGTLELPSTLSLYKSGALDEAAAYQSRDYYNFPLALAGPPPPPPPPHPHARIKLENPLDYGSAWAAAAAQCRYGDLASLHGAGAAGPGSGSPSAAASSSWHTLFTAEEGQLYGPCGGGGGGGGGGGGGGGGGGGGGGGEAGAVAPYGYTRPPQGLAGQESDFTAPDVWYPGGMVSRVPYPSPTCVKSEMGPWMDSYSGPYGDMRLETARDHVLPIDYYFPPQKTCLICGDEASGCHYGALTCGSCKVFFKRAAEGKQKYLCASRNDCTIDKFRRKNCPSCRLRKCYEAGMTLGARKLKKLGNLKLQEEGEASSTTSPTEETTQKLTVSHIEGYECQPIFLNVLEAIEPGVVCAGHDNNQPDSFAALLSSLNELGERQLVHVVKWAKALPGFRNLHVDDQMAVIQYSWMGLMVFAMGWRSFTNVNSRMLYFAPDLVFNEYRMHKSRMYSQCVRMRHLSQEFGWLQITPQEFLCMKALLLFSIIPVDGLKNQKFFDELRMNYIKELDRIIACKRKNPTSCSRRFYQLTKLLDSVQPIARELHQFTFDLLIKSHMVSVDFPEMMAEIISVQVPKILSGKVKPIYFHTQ

The target in the assay is AR (gene 367) (UniProt P10275). As to the kind of experiment: ACEA_AR_antagonist_80hr: ACEA Biosciences xCELLigence Real-Time Cell Analysis on Androgen Receptor Antagonism for Proliferation (AID 2283787).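 Further: 22Rv1 human prostate cancer cells with growth followed by electrical impedance; hits lower the impedance growth signal relative to DMSO.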 In outline:
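Impedance readout (RT-CES), 80 h post-dose; loss-of-signal vs DMSO baseline. 22Rv1 cells in assay medium. Compounds: 8-pt 1:4 series, max 100 uM final, up to 0.5% DMSO; n = 2.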
The AC50 is the concentration at which the activity in the assay is half-maximal. With `O=c1cc(-c2ccccc2)oc2ccccc12`, the AC50 is 0.0284 µM (active).

Consider `CC(C)c1ccc2cc(C(C)C)ccc2c1`, for which the compound was called inactive. On to `Oc1ccc(Cl)cc1Cc1cc(Cl)ccc1O`, for which the half-maximal activity concentration (AC50) was 10.2 µM (active). In the case of `CC(C)=CCC[C@H](C)CCO`, the result was inactive. Consider `CCCCC/C=C\CCC=O`, for which the compound was classed as inactive. For the compound `CC(C)(C)c1ccc(-c2ccc(C(C)(C)C)cc2)cc1`, the call was inactive. Same read-out and setting: in the case of `CCCc1ccc(OC)cc1` it was “inactive”.
